In PubChem BioAssay (Tox21):
Several values for one entry are separate records, joined by “and”; a condition that tells them apart may be missing. Equal entries are not always repeated. Records with an inconclusive call do not appear. Activity calls are given as the source filed them. Calls come from the whole dose curve; as a rule, active = well fitted curve in the direction sought with a large enough effect in the repeat runs; inconclusive = weak or mixed curves; inactive = no such curve, though single readings can be large; an effect the other way counts as inactive or inconclusive.

Columns and labels:
[1] = qHTS RealTime-Glo MT Cell Viability Assay in HepG2 cells - 40 hour (AID 1224870); note: nearly all actives have a fitted effect of over 50% in size
Summary of the method: (§1)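 HepG2 cells mixed with RealTime-Glo MT reagents (NanoLuc plus cell-permeant prosubstrate) were seeded at 600 cells/well, incubated 5 h at 37 C/5% CO2, then pinned with compounds in DMSO; nonlytic luminescence tracked viability during 40 h treatment.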

[2] = A CellTox Green Cytotoxicity Assay to monitor cytotoxicity in HEK293 cells - 40 hour (AID 1224871); note: nearly all actives have a fitted effect of over 45% in size
Summary of the method: (§2)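 Nonlytic real-time cytotoxicity: HEK293 + CellTox Green reagent plated, 5 h preincubation, pintool compound addition (23 nL in DMSO), 37 C for 40 h, fluorescence measured at successive time points.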

[3] = qHTS RealTime-Glo MT Cell Viability Assay in HEK293 cells - 16 hour (AID 1224872); note: nearly all actives have a fitted effect of over 50% in size; note: potency is the fitted concentration of half-maximal effect
Summary of the method: (§3)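 Reads taken at 0, 8, 16, 24, 32 and 40 h from the same wells. HEK293 cells (600/well) carried RealTime-Glo reagents from seeding, with compound added after a 5 h settle at 37 C.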

[4] = qHTS RealTime-Glo MT Cell Viability Assay in HepG2 cells - 8 hour (AID 1224873); note: nearly all actives have a fitted effect of over 55% in size
Summary of the method: as §1

[5] = A CellTox Green Cytotoxicity Assay to monitor cytotoxicity in HEK293 cells - 24 hour (AID 1224875); note: series mostly up to about 77 µM; nearly all actives have a fitted effect of over 45% in size
Summary of the method: as §2

[6] = A CellTox Green Cytotoxicity Assay to monitor cytotoxicity in HepG2 cells - 16 hour (AID 1224876); note: nearly all actives have a fitted effect of over 45% in size
Summary of the method: (§4)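 Read-out is fluorescence of a cyanine dye excluded from live cells that stains DNA of dead HepG2 cells, with signal proportional to cytotoxicity. Plates were read at 0, 8, 16, 24, 32 and 40 h after compound addition.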

[7] = qHTS RealTime-Glo MT Cell Viability Assay in HepG2 cells - 32 hour (AID 1224877); note: nearly all actives have a fitted effect of over 55% in size
Summary of the method: (§5)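 HepG2 suspension premixed with RealTime-Glo reagents is plated at 600 cells per well and left 5 h at 37 C/5% CO2. Compounds in DMSO then go in, and bioluminescence reflecting viable cell number is recorded over 40 h.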

[8] = A CellTox Green Cytotoxicity Assay to monitor cytotoxicity in HepG2 cells - 24 hour (AID 1224878); note: nearly all actives have a fitted effect of over 45% in size
Summary of the method: as §4

[9] = qHTS RealTime-Glo MT Cell Viability Assay in HEK293 cells - 0 hour (AID 1224880)
Summary of the method: (§6)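 Cells were seeded together with NanoLuc luciferase and a prosubstrate that viable cells reduce to a luciferase substrate. After a 5 h incubation at 37 C/5% CO2, compounds were added and luminescence was measured repeatedly during 40 h of treatment.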

[10] = A CellTox Green Cytotoxicity Assay to monitor cytotoxicity in HEK293 cells - 32 hour (AID 1224881); note: nearly all actives have a fitted effect of over 40% in size
Summary of the method: as §2

[11] = A CellTox Green Cytotoxicity Assay to monitor cytotoxicity in HepG2 cells - 32 hour (AID 1224883); note: nearly all actives have a fitted effect of over 50% in size
Summary of the method: as §4

[12] = A CellTox Green Cytotoxicity Assay to monitor cytotoxicity in HEK293 cells - 8 hour (AID 1224884); note: nearly all actives have a fitted effect of over 35% in size
Summary of the method: as §2

[13] = qHTS RealTime-Glo MT Cell Viability Assay in HepG2 cells - 16 hour (AID 1224885); note: nearly all actives have a fitted effect of over 50% in size
Summary of the method: as §5

[14] = qHTS RealTime-Glo MT Cell Viability Assay in HEK293 cells - 24 hour (AID 1224886); note: nearly all actives have a fitted effect of over 50% in size; note: potency is the fitted concentration of half-maximal effect
Summary of the method: as §3

[15] = qHTS RealTime-Glo MT Cell Viability Assay in HEK293 cells - 8 hour (AID 1224887)
Summary of the method: as §6

[16] = A CellTox Green Cytotoxicity Assay to monitor cytotoxicity in HEK293 cells - 16 hour (AID 1224888); note: nearly all actives have a fitted effect of over 35% in size
Summary of the method: as §2

[17] = qHTS RealTime-Glo MT Cell Viability Assay in HepG2 cells - 0 hour (AID 1224889); note: nearly all actives have a fitted effect of over 50% in size; note: potency is the fitted concentration of half-maximal effect
Summary of the method: as §5

[18] = qHTS RealTime-Glo MT Cell Viability Assay in HEK293 cells - 40 hour (AID 1224874); conditions: RealTime-Glo luminescence; max response: active compounds read low; note: nearly all actives have a fitted effect of over 50% in size; note: potency is the fitted concentration of half-maximal effect
Summary of the method: as §6

[19] = A CellTox Green Cytotoxicity Assay to monitor cytotoxicity in HepG2 cells - 0 hour (AID 1224882); note: nearly all actives have a fitted effect of over 35% in size
Summary of the method: as §4

[20] = A CellTox Green Cytotoxicity Assay to monitor cytotoxicity in HepG2 cells - 40 hour (AID 1224879); note: nearly all actives have a fitted effect of over 40% in size
Summary of the method: as §4
% is set by controls: 0 for no effect and ±100 for the full control effect.

CC(=O)[C@@]1(O)CC[C@H]2[C@@H]3CCC4=CC(=O)CC[C@]4(C)[C@H]3CC[C@@]21C
inactive: Potency [1] | Potency [2] | Potency [3] | Potency [4] | Potency [5] | Potency [6] | Potency [7] | Potency [8] | Potency [9] | Potency [10] | Potency [11] | Potency [12] | Potency [13] | Potency [14] | Potency [15] | Potency [16]
active: Potency [17] 6.16 µM and 8.49 µM

CCCCC(CC)COC(=O)/C=C\C(=O)OCC(CC)CCCC (stereo not given)
inactive: Potency [1] | Potency [2] | Potency [3] | max response [18] 1.02% and -3.16% | Potency [5] | Potency [6] | Potency [7] | Potency [8] | Potency [9] | Potency [10] | Potency [19] | Potency [11] | Potency [12] | Potency [14] | Potency [15] | Potency [16] | Potency [17]

c1ccc2[nH]cnc2c1
inactive: Potency [1] | Potency [2] | Potency [3] | Potency [4] | max response [18] -5.47% and 1.04% | Potency [5] | Potency [7] | Potency [8] | Potency [20] | Potency [9] | Potency [19] | Potency [11] | Potency [12] | Potency [13] | Potency [14] | Potency [15] | Potency [16]

C=C1CC[C@H](O)CC1=C/C=C1\CCC[C@]2(C)[C@@H]([C@H](C)/C=C/[C@H](C)C(C)C)CC[C@@H]12
inactive: Potency [1] | Potency [2] | Potency [4] | Potency [5] | Potency [7] | Potency [8] | Potency [20] | Potency [9] | Potency [10] | Potency [19] | Potency [11] | Potency [12] | Potency [13] | Potency [16]
active: Potency [3] 43.6 µM | Potency [18] 48.5 µM and 49 µM | Potency [14] 43.6 µM

CCCCCCCCC
inactive: Potency [1] | Potency [2] | Potency [3] | Potency [4] | max response [18] 9.17% and -1.35% | Potency [5] | Potency [7] | Potency [8] | Potency [20] | Potency [9] | Potency [19] | Potency [11] | Potency [12] | Potency [13] | Potency [14] | Potency [15] | Potency [16]

CCCCC(CC)COC(C)=O (stereo not given)
inactive: Potency [1] | Potency [2] | Potency [3] | Potency [4] | max response [18] 1.23% and 1.38% | Potency [5] | Potency [7] | Potency [8] | Potency [20] | Potency [9] | Potency [10] | Potency [11] | Potency [12] | Potency [13] | Potency [14] | Potency [15] | Potency [16] | Potency [17]

CCCCCCCCCCC=CC1CC(=O)OC1=O (stereo not given)
inactive: Potency [1] | Potency [2] | Potency [3] | Potency [4] | max response [18] 0.806% and -0.583% | Potency [5] | Potency [6] | Potency [7] | Potency [8] | Potency [9] | Potency [10] | Potency [11] | Potency [12] | Potency [13] | Potency [14] | Potency [15] | Potency [16]
